Assay results as given in ChEMBL document CHEMBL1961873, “Compounds: GSK PKIS; Assays: Nanosyn kinase panel” (2012).

What was measured:
[1] = biological target: T1, Serine/threonine-protein kinase D2 (Homo sapiens) (UniProt Q9BZL6); settings: at 1 µM;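 also: mean value of PRKD2 inhibition, from the GSK PKIS screening panel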
T1 sequence (whole entry): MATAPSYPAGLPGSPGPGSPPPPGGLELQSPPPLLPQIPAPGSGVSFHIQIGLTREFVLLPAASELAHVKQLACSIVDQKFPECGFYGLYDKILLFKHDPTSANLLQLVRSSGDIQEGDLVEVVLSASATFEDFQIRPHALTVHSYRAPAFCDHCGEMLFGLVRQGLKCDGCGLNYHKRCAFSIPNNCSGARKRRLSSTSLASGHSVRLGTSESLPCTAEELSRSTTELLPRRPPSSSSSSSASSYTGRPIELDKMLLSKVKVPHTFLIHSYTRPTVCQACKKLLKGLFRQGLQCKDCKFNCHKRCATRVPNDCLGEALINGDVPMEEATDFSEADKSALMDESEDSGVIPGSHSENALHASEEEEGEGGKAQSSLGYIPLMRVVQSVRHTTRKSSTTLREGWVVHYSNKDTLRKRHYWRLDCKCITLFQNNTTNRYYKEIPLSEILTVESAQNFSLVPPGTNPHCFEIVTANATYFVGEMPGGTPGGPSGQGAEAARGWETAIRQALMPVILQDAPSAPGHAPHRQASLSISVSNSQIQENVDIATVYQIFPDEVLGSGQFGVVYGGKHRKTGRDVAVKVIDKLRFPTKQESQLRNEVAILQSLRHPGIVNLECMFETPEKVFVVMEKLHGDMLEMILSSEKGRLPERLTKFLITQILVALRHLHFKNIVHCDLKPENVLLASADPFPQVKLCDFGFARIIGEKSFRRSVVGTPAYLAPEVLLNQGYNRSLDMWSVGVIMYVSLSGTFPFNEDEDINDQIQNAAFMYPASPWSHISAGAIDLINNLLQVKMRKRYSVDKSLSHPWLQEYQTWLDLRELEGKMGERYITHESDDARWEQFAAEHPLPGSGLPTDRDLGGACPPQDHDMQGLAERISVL

[2] = biological target: T2, Serine/threonine-protein kinase D3 (Homo sapiens) (UniProt O94806); settings: at 0.1 µM
T2 sequence (whole entry): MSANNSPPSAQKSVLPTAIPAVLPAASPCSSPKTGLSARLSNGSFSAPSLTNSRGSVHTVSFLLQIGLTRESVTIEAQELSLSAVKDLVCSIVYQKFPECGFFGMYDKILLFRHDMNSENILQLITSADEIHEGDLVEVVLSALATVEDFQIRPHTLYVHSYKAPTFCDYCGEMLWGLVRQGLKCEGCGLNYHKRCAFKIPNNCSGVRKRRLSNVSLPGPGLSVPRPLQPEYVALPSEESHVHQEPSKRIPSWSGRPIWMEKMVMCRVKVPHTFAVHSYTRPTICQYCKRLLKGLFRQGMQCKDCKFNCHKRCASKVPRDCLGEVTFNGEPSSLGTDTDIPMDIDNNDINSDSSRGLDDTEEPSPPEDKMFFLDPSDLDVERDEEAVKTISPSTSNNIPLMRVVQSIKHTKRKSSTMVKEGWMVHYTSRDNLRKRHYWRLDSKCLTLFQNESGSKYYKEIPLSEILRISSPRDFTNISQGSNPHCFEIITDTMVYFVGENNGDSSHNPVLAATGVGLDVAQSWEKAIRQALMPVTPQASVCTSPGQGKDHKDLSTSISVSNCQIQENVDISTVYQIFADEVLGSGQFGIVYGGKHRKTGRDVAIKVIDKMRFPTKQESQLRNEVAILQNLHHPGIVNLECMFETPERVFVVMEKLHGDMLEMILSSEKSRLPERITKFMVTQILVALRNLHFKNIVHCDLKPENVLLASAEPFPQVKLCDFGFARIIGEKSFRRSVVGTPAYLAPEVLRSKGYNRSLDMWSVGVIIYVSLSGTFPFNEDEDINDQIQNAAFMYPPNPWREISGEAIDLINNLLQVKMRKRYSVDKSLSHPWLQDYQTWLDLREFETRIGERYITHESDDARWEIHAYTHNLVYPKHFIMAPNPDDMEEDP

[3] = biological target: T2, Serine/threonine-protein kinase D3 (Homo sapiens); settings: at 1 µM
[4] = biological target: T3, cGMP-dependent protein kinase 1 (Homo sapiens) (UniProt Q13976); settings: at 0.1 µM
T3 sequence (whole entry): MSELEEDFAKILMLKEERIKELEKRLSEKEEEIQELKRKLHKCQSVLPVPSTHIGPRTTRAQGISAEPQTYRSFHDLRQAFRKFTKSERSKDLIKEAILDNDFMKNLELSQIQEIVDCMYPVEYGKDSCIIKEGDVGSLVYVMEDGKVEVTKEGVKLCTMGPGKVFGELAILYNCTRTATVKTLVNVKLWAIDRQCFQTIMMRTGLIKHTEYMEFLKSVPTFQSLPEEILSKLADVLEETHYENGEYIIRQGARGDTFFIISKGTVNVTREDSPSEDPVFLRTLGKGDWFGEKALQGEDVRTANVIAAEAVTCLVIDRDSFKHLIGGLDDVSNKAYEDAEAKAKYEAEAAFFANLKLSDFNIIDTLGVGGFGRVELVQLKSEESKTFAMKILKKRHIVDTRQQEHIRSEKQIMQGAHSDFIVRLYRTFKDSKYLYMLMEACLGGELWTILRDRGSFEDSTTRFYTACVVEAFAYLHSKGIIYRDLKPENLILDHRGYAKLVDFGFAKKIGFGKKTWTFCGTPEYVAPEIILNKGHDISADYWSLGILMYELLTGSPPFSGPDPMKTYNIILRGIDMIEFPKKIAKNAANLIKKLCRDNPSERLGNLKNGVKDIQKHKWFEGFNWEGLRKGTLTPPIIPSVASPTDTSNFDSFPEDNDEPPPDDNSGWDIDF

[5] = biological target: T3, cGMP-dependent protein kinase 1 (Homo sapiens); settings: at 1 µM
[6] = biological target: T4, cGMP-dependent protein kinase 2 (Homo sapiens) (UniProt Q13237); settings: at 0.1 µM
T4 sequence (whole entry): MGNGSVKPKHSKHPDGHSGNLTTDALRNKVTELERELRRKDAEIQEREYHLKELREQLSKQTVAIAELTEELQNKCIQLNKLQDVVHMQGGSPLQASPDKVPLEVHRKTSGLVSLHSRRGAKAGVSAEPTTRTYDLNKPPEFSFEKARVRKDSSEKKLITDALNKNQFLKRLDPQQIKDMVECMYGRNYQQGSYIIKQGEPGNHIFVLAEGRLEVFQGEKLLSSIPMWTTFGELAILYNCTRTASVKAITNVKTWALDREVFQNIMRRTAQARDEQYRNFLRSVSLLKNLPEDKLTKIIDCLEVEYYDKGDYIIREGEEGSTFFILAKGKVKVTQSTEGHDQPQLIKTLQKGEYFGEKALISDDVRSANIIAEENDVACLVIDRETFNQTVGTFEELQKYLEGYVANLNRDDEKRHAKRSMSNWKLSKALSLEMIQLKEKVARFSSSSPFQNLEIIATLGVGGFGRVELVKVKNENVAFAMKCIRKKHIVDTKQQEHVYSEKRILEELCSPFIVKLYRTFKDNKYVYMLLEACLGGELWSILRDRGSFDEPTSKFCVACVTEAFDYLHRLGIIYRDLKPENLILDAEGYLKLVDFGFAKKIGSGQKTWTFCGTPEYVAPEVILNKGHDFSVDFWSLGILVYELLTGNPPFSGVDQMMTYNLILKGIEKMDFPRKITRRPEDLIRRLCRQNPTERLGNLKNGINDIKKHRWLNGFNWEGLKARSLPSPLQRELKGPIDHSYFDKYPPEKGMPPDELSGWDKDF

[7] = biological target: T4, cGMP-dependent protein kinase 2 (Homo sapiens); settings: at 1 µM
[8] = biological target: T5, cAMP-dependent protein kinase catalytic subunit PRKX (Homo sapiens) (UniProt P51817); settings: at 0.1 µM
T5 sequence (whole entry): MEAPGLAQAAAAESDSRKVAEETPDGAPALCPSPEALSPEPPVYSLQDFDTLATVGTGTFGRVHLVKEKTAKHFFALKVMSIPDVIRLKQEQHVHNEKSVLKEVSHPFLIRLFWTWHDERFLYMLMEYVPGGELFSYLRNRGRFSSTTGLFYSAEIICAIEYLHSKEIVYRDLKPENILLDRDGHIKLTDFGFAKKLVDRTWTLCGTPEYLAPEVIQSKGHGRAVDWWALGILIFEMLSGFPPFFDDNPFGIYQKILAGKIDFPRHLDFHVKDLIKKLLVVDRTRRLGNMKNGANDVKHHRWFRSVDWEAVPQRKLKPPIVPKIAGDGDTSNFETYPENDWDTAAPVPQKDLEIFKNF

[9] = biological target: T5, cAMP-dependent protein kinase catalytic subunit PRKX (Homo sapiens); settings: at 1 µM
[10] = biological target: Rho-associated protein kinase 1 (Homo sapiens) (UniProt Q13464); settings: at 0.1 µM
[11] = biological target: Rho-associated protein kinase 1 (Homo sapiens) (UniProt Q13464); settings: at 1 µM
[12] = biological target: Rho-associated protein kinase 2 (Homo sapiens) (UniProt O75116); settings: at 0.1 µM
Sequence of Rho-associated protein kinase 2 (Homo sapiens) (O75116 whole entry, looked up): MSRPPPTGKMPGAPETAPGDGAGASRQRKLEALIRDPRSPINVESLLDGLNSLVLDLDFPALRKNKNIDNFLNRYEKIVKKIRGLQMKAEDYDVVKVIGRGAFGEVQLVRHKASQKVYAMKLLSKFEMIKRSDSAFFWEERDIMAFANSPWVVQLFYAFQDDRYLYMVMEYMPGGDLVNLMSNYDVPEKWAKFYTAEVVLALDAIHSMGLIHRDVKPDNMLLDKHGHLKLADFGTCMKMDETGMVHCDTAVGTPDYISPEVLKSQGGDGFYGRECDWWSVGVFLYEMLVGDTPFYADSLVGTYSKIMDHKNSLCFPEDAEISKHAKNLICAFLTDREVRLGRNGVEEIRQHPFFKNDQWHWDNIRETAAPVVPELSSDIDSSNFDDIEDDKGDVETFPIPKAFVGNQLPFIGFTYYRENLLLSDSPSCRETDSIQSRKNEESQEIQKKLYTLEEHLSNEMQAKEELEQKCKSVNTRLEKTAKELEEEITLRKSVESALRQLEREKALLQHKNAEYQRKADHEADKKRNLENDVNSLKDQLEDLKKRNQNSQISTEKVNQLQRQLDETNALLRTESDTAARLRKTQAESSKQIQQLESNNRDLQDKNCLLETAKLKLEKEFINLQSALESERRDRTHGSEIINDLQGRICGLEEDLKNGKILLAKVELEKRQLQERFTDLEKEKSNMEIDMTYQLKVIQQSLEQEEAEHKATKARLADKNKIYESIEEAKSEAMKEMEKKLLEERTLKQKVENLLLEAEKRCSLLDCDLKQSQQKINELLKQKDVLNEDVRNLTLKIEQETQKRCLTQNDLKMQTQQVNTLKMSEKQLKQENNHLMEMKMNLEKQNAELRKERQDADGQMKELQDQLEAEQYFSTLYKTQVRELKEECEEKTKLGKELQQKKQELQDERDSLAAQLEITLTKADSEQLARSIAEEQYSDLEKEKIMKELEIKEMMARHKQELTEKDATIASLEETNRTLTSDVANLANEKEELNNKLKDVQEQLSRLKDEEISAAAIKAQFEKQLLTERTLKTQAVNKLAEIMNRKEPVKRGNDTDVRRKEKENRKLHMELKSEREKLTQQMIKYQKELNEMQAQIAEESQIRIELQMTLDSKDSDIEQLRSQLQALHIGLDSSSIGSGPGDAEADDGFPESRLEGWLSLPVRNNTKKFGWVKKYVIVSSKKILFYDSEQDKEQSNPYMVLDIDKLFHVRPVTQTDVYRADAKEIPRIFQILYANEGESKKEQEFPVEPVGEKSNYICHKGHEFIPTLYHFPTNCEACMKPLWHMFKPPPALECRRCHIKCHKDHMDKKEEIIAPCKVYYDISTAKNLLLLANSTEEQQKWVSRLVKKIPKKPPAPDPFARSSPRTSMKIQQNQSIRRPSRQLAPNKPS

[13] = biological target: Rho-associated protein kinase 2 (Homo sapiens) (UniProt O75116); settings: at 1 µM
[14] = biological target: Ribosomal protein S6 kinase alpha-1 (Homo sapiens) (UniProt Q15418); settings: at 0.1 µM
Sequence of Ribosomal protein S6 kinase alpha-1 (Homo sapiens) (Q15418 whole entry): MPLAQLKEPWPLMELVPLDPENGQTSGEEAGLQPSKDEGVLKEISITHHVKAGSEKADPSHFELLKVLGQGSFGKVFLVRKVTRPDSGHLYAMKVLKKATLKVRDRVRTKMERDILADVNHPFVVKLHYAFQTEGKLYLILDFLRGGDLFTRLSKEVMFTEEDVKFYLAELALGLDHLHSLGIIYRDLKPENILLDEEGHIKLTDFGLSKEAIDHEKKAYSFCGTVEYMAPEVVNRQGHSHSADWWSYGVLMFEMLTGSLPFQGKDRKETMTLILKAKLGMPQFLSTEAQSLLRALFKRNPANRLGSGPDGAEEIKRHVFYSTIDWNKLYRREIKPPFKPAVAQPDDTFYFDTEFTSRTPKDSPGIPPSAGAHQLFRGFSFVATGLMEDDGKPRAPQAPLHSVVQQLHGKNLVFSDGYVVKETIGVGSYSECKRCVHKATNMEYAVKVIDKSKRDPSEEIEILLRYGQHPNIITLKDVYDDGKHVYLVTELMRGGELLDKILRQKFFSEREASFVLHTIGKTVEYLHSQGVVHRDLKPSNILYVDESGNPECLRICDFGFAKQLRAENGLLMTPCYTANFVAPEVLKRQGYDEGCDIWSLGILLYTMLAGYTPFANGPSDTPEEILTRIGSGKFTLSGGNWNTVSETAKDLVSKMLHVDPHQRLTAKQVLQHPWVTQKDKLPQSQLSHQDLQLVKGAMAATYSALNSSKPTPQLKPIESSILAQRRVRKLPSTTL

[15] = biological target: Ribosomal protein S6 kinase alpha-1 (Homo sapiens) (UniProt Q15418); settings: at 1 µM
[16] = biological target: Ribosomal protein S6 kinase alpha-3 (Homo sapiens) (UniProt P51812); settings: at 0.1 µM
Sequence of Ribosomal protein S6 kinase alpha-3 (Homo sapiens) (P51812 whole entry): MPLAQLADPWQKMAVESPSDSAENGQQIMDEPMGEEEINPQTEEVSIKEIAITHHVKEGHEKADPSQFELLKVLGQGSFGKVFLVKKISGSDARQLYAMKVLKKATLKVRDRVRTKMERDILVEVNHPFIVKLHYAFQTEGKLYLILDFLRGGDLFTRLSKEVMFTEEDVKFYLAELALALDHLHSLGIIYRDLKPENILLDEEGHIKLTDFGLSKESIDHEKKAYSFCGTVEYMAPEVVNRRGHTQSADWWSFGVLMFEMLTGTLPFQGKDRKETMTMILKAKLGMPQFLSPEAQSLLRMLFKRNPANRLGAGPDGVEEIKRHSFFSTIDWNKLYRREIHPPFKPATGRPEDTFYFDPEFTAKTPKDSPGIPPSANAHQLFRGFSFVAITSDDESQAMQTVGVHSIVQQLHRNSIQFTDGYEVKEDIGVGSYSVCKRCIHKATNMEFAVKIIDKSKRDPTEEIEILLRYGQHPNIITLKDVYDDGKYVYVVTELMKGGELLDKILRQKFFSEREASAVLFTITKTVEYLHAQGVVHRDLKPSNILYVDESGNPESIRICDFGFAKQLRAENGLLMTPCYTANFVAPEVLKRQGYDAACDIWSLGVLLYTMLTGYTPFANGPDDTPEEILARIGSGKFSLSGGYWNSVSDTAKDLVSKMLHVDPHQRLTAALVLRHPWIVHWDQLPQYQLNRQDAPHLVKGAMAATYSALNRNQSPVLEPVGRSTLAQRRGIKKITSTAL

[17] = biological target: Ribosomal protein S6 kinase alpha-3 (Homo sapiens) (UniProt P51812); settings: at 1 µM
[18] = biological target: Ribosomal protein S6 kinase alpha-2 (Homo sapiens) (UniProt Q15349); settings: at 0.1 µM
Sequence of Ribosomal protein S6 kinase alpha-2 (Homo sapiens) (Q15349 whole entry): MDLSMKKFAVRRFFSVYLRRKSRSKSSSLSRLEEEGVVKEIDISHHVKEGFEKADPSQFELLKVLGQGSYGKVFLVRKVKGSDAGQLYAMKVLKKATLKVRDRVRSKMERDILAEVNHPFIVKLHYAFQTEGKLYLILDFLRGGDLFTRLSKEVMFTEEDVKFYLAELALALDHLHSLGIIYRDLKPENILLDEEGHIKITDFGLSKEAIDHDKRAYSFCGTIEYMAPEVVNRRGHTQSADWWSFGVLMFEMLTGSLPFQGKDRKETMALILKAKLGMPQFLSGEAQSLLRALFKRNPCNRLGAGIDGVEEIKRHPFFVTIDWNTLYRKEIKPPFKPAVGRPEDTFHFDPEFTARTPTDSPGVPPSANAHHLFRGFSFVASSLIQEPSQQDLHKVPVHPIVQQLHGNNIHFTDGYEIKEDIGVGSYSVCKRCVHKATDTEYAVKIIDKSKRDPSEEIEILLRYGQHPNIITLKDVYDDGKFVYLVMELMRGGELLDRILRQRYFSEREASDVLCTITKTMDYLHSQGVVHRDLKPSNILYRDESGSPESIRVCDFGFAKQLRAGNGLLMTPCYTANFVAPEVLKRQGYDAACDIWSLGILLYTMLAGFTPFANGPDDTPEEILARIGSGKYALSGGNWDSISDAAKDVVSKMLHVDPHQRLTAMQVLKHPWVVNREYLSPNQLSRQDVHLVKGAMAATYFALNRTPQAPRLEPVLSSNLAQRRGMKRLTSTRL

[19] = biological target: Ribosomal protein S6 kinase alpha-2 (Homo sapiens) (UniProt Q15349); settings: at 1 µM
[20] = biological target: Ribosomal protein S6 kinase alpha-6 (Homo sapiens) (UniProt Q9UK32); settings: at 0.1 µM;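 also: reported value is the mean inhibition of RSK4, from the GSK PKIS kinase inhibitor screen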
Sequence of Ribosomal protein S6 kinase alpha-6 (Homo sapiens) (Q9UK32 whole entry): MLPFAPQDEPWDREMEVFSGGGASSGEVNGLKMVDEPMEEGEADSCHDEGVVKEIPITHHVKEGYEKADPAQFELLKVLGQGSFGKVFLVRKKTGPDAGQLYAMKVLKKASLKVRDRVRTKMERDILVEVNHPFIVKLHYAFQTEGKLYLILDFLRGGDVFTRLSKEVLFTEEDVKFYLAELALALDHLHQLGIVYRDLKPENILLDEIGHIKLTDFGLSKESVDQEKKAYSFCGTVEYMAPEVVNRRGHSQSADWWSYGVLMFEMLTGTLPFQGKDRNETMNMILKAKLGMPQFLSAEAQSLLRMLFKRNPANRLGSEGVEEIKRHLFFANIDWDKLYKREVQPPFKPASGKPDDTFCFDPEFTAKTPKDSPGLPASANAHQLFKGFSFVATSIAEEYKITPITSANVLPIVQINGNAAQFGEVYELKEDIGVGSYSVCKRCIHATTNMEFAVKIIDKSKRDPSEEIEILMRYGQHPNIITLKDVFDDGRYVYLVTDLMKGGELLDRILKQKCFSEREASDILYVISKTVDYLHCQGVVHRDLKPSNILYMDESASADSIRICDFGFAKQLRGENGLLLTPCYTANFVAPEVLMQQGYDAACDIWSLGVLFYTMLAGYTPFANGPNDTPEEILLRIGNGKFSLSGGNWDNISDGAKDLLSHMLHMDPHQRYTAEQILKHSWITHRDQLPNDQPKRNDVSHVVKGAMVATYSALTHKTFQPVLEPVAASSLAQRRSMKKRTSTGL

SMILES | inhibition [1] [%] | inhibition [2] [%] | inhibition [3] [%] | inhibition [4] [%] | inhibition [5] [%] | inhibition [6] [%] | inhibition [7] [%] | inhibition [8] [%] | inhibition [9] [%] | inhibition [10] [%] | inhibition [11] [%] | inhibition [12] [%] | inhibition [13] [%] | inhibition [14] [%] | inhibition [15] [%] | inhibition [16] [%] | inhibition [17] [%] | inhibition [18] [%] | inhibition [19] [%] | inhibition [20] [%]
COc1cc2c(cc1Nc1nc(Nc3ccsc3C(N)=O)c3cc[nH]c3n1)N(C(=O)CN(C)C)CCC2(C)C | 75.7 | 19.8 | 75.7 | 3.61 | 8.75 | 4.41 | 9.54 | 2.19 | 6.05 | 25 | 66.5 | 29.2 | 72.1 | 23.2 | 66 | 17.2 | 50.7 | 8.55 | 34.4 | 11.5
CC(C)COC(=O)c1ccc2c(c1)/C(=C/Nc1ccc(S(N)(=O)=O)cc1)C(=O)N2 | 62.1 | 1.74 | 46.3 | 4.93 | 14.3 | 11 | 54.4 | 6.36 | 13.5 | 4.52 | 30.2 | 6.15 | 43.9 | 6.23 | 32.4 | 7.27 | 36 | 5.76 | 35.5 | 4.96
[O-][S+]1CCN(Cc2ccc(-c3ccc4ncnc(Nc5ccc(OCc6cccc(F)c6)c(Cl)c5)c4c3)o2)CC1 | 6.63 | 4.66 | 6.53 | 3.87 | 3.85 | 3.53 | 5.63 | 2.88 | 2.98 | 2.1 | 4.37 | 2.9 | 5.33 | 2.31 | 3.99 | 0.59 | 0.78 | 3.09 | 3.37 | 1.65
O=S(=O)(CCNCc1ccc(-c2ccc3ncnc(Nc4ccc(OCc5cccc(F)c5)c(Cl)c4)c3c2)o1)c1ccccc1 | 4.53 | 5.12 | 5.2 | 4.89 | 3.93 | 3.34 | 3.34 | 2.74 | 2.77 | 2.37 | 3.67 | 3.77 | 5.56 | 2.26 | 4.3 | 0.92 | 0.8 | 1.16 | 2.98 | 0.95
COC(=O)Nc1nc2ccc(Oc3ccc(NC(=O)Nc4cccc(Cl)c4)cc3)cc2[nH]1 | 2.04 | 0.95 | 3.39 | 0.03 | -0.55 | 0.27 | -0.85 | 0.22 | -1.01 | 0.69 | 6.4 | 2.53 | 5.68 | -0.78 | 0.39 | 0.65 | 1.37 | 0.54 | 0.67 | -0.53
COc1ccc2c(-c3ccnc(Nc4cccc(OC(F)(F)F)c4)n3)cnn2n1 | 5.35 | 3.53 | 5.76 | 2.98 | 14.2 | 1.96 | 7.99 | 2.02 | 3.71 | 1.01 | 2.92 | 3.74 | 8.15 | 2.26 | 3.67 | 1.3 | 1.1 | 1.43 | 2.43 | 1.53
